# Records with an inconclusive call do not appear. The source made the active and inactive calls. Unless noted, cut-off not given; nearly all actives show AC50 up to about 26 µM.
# Assays:
# [1] = viability loss in pontine glioma line – cell-based, SU-DIPG-XVII, MIPE5.0, CellTiter-Glo, qHTS, dose response (AID 1347060); conditions: CellTiter-Glo ATP luminescence;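 on AC50: cells exposed to compound for 48 hours before viability readout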
# [2] = viability loss in pontine glioma line – cell-based, SU-DIPG-XIII, MIPE4.0, CellTiter-Glo, qHTS, dose response (AID 1347061; cut-off not given, nearly all actives have AC50 up to about 37 µM;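 further: cells exposed to compound for 48 hours before readout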); conditions: CellTiter-Glo ATP luminescence
# [3] = viability loss in pontine glioma line – cell-based, SU-DIPG-XIII, MIPE5.0, CellTiter-Glo, qHTS, dose response (AID 1347064; cut-off not given, nearly all actives have AC50 up to about 23 µM;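 on AC50: cells exposed to compound for 48 hours before the viability read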); conditions: CellTiter-Glo ATP luminescence
# [4] = viability loss in pontine glioma line – cell-based, SU-DIPG-XXV, MIPE5.0, CellTiter-Glo, qHTS, dose response (AID 1347065); conditions: CellTiter-Glo ATP luminescence;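 further: cells exposed to compound for 48 hours before ATP readout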
# [5] = growth inhibition of DIPG cells – cell-based, MIPE4.0 library, CellTiter-Glo luminescence, qHTS (AID 1347066; cut-off not given, nearly all actives have AC50 up to about 30 µM;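 further: cells exposed to compound for 48 hours before readout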); conditions: SU-DIPG-VI viability, CellTiter-Glo ATP luminescence
# [6] = JHH-DIPG-1 glioma cell viability, MIPE5.0 library, CellTiter-Glo luminescence, qHTS (AID 1347067); conditions: JHH-DIPG-1 glioma viability, CellTiter-Glo ATP luminescence;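 further: cells exposed to compound for 48 hours before readout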
# [7] = growth inhibition of DIPG cells – cell-based, MIPE5.0 library, qHTS (AID 1347068; cut-off not given, nearly all actives have IC50 up to about 30 µM;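 on IC50: cells exposed to compound for 48 hours before viability readout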); conditions: SU-DIPG-XXV viability
# [8] = P. berghei load reduction in hepatocytes – cell-based, HepG2, luciferase luminescence, HepG2 viability, primary screen (AID 624349; in the data active means parasite load remaining mostly below about 12%, no sharp cut-off; inactive means mostly above about 10%;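 further: 100% = mean of DMSO negative control wells on the same plate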); conditions: P. berghei liver stage in HepG2, luciferase luminescence, concentration not given here; parasite load remaining: stronger effect = lower value; viability: measured here: HepG2 viability without parasites
# [9] = test system: Aerobactin synthetase IucA (Klebsiella pneumoniae, hypervirulent); assay: biochemical IucA inhibition screen of LOPAC library by absorbance (AID 1346212; call rule not given here;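 further: 100% = no compound wells and 0% = no enzyme wells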); conditions: IucA enzyme assay, absorbance (OD) readout; stronger effect = lower value;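 tested at 8 µM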
# [10] = viability loss in pontine glioma line – cell-based, JHH-DIPG-1, MIPE4.0, CellTiter-Glo, qHTS, dose response (AID 1347062; cut-off not given, nearly all actives have AC50 up to about 27 µM;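 on AC50: cells exposed to compound for two days before readout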); conditions: JHH-DIPG-1 viability, CellTiter-Glo ATP luminescence
# [11] = viability loss in pontine glioma line – cell-based, SU-DIPG-IV, MIPE4.0, CellTiter-Glo, qHTS, dose response (AID 1347063; cut-off not given, nearly all actives have AC50 up to about 30 µM;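 further: compound exposure lasted 48 hours before the viability readout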); conditions: CellTiter-Glo ATP luminescence
# [12] = viability loss with induced miR-34 in A549 – imaging, A549 dox-inducible miR-34, nuclei and caspase counts, primary screen (AID 1347080;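 active means compounds whose cell count with miR-34 switched on is under 0.7 times the count with it off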); conditions: A549 miR-34 inducible, Hoechst nuclei count, 48 h
# [13] = MELAS cybrid and Rieske KO viability enhancers – cell-based, MELAS cybrids, Rieske KO mouse fibroblasts, CellTiter-Glo, primary screen (AID 1508586;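 active means mean z-score across replicates of 1.96 or higher in either the MELAS or the Rieske mutant cell line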;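 further: z relative to plate mean and SD of compound and empty wells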); conditions: low glucose
# [14] = stronger effect = lower value, cell number ratio, induced over uninduced
# [15] = measured here: relative caspase fold change +Dox/-Dox
# [16] = measured here: total cells with miR-34 induction, stronger effect = lower value
# [17] = measured here: total cells without miR-34 induction
# [18] = MELAS cybrid survival, CellTiter-Glo 48 h, stronger effect = higher value
# [19] = Rieske KO mouse fibroblast survival, CellTiter-Glo 72 h
structure (smiles),measurement,setting,value
O=C1C=CC[C@@H]2[C@H]3CCCN4CCC[C@@H](CN12)[C@@H]34,outcome,[1],inactive
same,outcome,[2],inactive
same,outcome,[3],inactive
same,outcome,[4],inactive
same,outcome,[5],inactive
same,outcome,[6],inactive
same,outcome,[7],inactive
COc1ccc2c(c1)/C(=C/c1cnc[nH]1)C(=O)N2,parasite load remaining,[8],16.5% (inactive)
same,viability,[8],98.5%
same,remaining activity,[9],119% (inactive)
O=C(O)CNC(=O)c1c(O)c2ccccc2n(Cc2ccccc2)c1=O,outcome,[1],inactive
same,outcome,[2],inactive
same,outcome,[10],inactive
same,outcome,[11],inactive
same,outcome,[3],inactive
same,outcome,[4],inactive
same,outcome,[5],inactive
same,outcome,[6],inactive
same,outcome,[7],inactive
same,fold change,[12]; [14],1.05 (inactive)
same,fold change,[12]; [15],0.358
same,cell count,[12]; [16],8330
same,cell count,[12]; [17],7930
same,z-score,[13]; [18],-0.124 (inactive)
same,z-score,[13]; [19],-0.159
CCOc1ccccc1-n1c(C(C)N2CCN(C(=O)COc3ccc(Cl)cc3)CC2)nc2ccccc2c1=O (configuration not stated),AC50,[1],16.6 µM (active)
same,AC50,[4],18.6 µM (active)
same,IC50,[7],18.6 µM (active)
same,fold change,[12]; [14],0.777 (inactive)
same,fold change,[12]; [15],0.61
same,cell count,[12]; [16],5130
same,cell count,[12]; [17],6610
same,z-score,[13]; [18],1.76 (inactive)
same,z-score,[13]; [19],1.03
Cc1ncc(OC[C@@]2(c3cccc(F)c3)C[C@H]2C(=O)Nc2ccc(F)cn2)c(C)n1,outcome,[1],inactive
same,outcome,[3],inactive
same,outcome,[4],inactive
same,outcome,[6],inactive
same,outcome,[7],inactive
C[C@@H]1CC[C@@]2(OC1)O[C@H]1C[C@H]3[C@@H]4CC=C5C[C@@H](O[C@@H]6O[C@H](CO)[C@@H](O[C@@H]7O[C@@H](C)[C@H](O)[C@@H](O)[C@H]7O)[C@H](O)[C@H]6O[C@@H]6O[C@@H](C)[C@H](O)[C@@H](O)[C@H]6O)CC[C@]5(C)[C@H]4CC[C@]3(C)[C@H]1[C@@H]2C,AC50,[1],0.661 µM (active)
same,AC50,[10],2.35 µM (active)
same,AC50,[11],0.833 µM (active)
same,AC50,[3],0.148 µM (active)
same,AC50,[4],0.468 µM (active)
same,AC50,[5],5.26 µM (active)
same,AC50,[6],0.742 µM (active)
same,IC50,[7],3.72 µM (active)
